# Results from paper PMC4336329 (PLoS ONE, 2015).
# Among all 310,000 compounds or so, about 14,000 (4.5%) showed an effect of 50% or more. The effect is printed as a negative number. The sample holds strong results, similar compounds and a random draw of the others, so the mix is not that of the screen.
# Biological target: human ether-à-go-go-related gene (hERG) potassium channel (human, UniProt Q12809)
# Test: primary screen, population patch clamp on CHO cells stably expressing hERG; higher = less effect of the substance
# 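Also: peak tail current of the secondary pulse compared with the same well before compound.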
# Chain of human ether-à-go-go-related gene (hERG) potassium channel (Q12809 whole entry, looked up): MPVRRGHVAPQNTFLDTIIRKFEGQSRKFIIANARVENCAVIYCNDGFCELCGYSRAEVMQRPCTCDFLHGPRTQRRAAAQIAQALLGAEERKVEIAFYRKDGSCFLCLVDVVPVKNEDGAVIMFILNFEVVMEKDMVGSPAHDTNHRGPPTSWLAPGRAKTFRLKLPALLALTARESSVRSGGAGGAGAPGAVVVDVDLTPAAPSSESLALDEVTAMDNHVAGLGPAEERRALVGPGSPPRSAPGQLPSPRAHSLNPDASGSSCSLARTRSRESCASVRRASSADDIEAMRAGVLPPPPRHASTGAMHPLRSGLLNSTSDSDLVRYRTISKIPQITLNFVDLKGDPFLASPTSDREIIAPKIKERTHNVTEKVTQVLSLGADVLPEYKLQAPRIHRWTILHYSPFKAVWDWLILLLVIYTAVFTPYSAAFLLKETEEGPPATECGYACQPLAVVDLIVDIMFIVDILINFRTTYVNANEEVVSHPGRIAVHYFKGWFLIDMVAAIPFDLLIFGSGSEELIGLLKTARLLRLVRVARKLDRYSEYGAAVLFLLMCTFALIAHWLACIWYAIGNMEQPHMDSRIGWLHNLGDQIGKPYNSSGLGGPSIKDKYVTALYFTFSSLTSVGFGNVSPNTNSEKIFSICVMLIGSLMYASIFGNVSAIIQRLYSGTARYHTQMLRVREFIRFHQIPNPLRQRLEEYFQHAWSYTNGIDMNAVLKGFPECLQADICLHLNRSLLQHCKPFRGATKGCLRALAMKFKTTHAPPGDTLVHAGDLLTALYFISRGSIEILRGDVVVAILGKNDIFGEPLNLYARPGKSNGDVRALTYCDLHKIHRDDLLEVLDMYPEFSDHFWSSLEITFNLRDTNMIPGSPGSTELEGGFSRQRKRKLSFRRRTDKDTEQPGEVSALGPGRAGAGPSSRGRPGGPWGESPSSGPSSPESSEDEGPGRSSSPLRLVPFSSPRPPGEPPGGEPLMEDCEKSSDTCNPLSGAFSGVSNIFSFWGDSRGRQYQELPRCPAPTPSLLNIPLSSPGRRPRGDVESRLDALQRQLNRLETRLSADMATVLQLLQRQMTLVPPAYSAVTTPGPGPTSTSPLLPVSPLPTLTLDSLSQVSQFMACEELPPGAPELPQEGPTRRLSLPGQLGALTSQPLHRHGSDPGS
row,SMILES,"hERG current change (%, negative = inhibition) at 10uM [%]"
1,COC(=O)c1oc2nc(C)cc(C)c2c1N,-4.33
2,CC(Oc1cccc(Cl)c1)C(=O)Nc1ccc([N+](=O)[O-])cn1 (stereo not shown),-62.2
3,C=CCOc1ccc(CN(C)c2ccc(S(=O)(=O)N3CCN(C)CC3)cc2[N+](=O)[O-])cc1,6.82
4,O=C(c1cc(C(=O)N2CCN(c3ccc(F)cc3)CC2)cc([N+](=O)[O-])c1)N1CCN(c2ccc(F)cc2)CC1,-26.2
5,Cc1ccc(C(=O)NC(C(=O)Nc2ccccc2)c2ccccc2)cc1 (stereo not shown),19.7
6,O=C(O)c1ccc(COc2ccc([N+](=O)[O-])cc2)o1,23.2
7,COCCN(CCOC)C(=O)COC(=O)c1ccc(Cl)c(S(=O)(=O)N(C)c2ccccc2)c1,-48.4
8,CCOC(=O)c1c(NC(=O)c2cccs2)sc(C)c1C,3.46
9,CCOC(=O)C1CCCN(c2nnnn2-c2ccccc2)C1 (stereo not shown),-5.57
10,Cc1cccc(-c2nnc(SCC#N)n2-c2ccccc2)c1,-54.7
11,Cc1nc2nc(SCC(=O)N3CCC4(CC3)OCCO4)nn2c(C)c1Cc1ccccc1,-24.9
12,Cn1ncc2c(NNC(=O)c3ccccc3Cl)ncnc21,10.1
13,COCCCNC(=O)c1ccc2c(c1)ncn2-c1ccccc1OC,-1.73
14,Cc1nc2ccccc2c(-c2ccccc2)c1C(=O)c1ccccc1,0.392
15,CCOC(=O)c1ccccc1NC(=O)C1CCN(c2ncnc3sc(C)c(C)c23)CC1,-11.4
16,Cc1ccccc1NC(=O)/C(C#N)=C\c1cccnc1,-16.3
17,COc1cc(CCCN2C(=S)NC[C@H]2Cc2ccc(O)cc2)cc(OC)c1OC,-16.4
18,COc1ccc(-n2nc(C(=O)NCC(=O)NC3CCCC(C)C3C)c3ccccc3c2=O)cc1 (stereo not shown),8.55
19,COc1cc2ncnc(NCc3ccc(Cl)cc3)c2cc1OC,-31.2
20,CCCCc1ccc(NC(=O)C(=O)NCCN2CCN(Cc3ccc([N+](=O)[O-])cc3)CC2)cc1,-66.7

row,SMILES,"hERG current change (%, negative = inhibition) at 10uM [%]"
1,O=C(CCNC(=O)c1ccc(Br)cc1)Nc1cccc(S(=O)(=O)N2CCCC2)c1,-32.7
2,COC(=O)c1cnc(Oc2ccc(NC(=O)NC(=O)c3c(OC)cccc3OC)cc2)cc1C(F)(F)F,-14.1
3,COc1cc(/C=C2/SC(=S)NC2=O)ccc1OS(=O)(=O)c1ccc(C)cc1,39.8
4,COc1ccc(-c2cc3nc(C)cc(NCCO)n3n2)cc1,-33.6
5,COc1ccc(CNC(=O)COc2ccc(S(=O)(=O)N3CCCCC3)cc2)cc1,6.5
6,COc1ccc(OC)c(NC(=O)CCN2CCN(c3ccccc3F)CC2)c1,-22.1
7,CSc1ccc(S(=O)(=O)N2CCC(C(=O)NC3CC3)CC2)cc1,-7.17
8,COc1ccc(C(=O)NCCC2=CCCCC2)cc1OC,-3.21
9,C#CC[N+](C)(C)CC#Cc1ccccc1.[Br-],13.3
10,CN(C)Cc1c(O)ccc2cc(-c3nc4ccccc4n3C)c(=O)oc12,10.2
11,CCN(CC)CCCn1c(=S)[nH]c2ccccc2c1=O,-25.7
12,Cc1cc(=O)[nH]c(N/N=C/c2sccc2C)n1,-1.84
13,Cc1cc(N2CCOCC2)nc2ccc(NC(=S)NCCC(C)C)cc12,-64.1
14,Cl.Clc1ccc(CN2C3=NCCN3c3ccccc32)cc1,-69.5
15,CCN(CC)S(=O)(=O)c1ccc(-c2nnc(SCc3nnc(-c4ccc(C)cc4)o3)n2CC)cc1,-55.2
16,Cc1c(C(=O)N2CCN(c3cccc(Cl)c3)CC2)cccc1[N+](=O)[O-],-42.5
17,O=C(/C=C/c1ccc(Cl)cc1)N1CCN(c2ccc([N+](=O)[O-])c(N3CCOCC3)c2)CC1,-72.4
18,CC(C)(C)C(=O)Nc1ccc(S(=O)(=O)N2CCCC2)cc1,4.25
19,Cc1ccc2oc(=O)c3cnn(CC(=O)N(CCN(C)C)Cc4ccco4)c3c2c1,-25.7
20,CCOC(=O)CN(C)Cc1cn[nH]c1-c1ccc2cc(OC)ccc2c1,-5.34
